Bioassay records deposited in PubChem BioAssay by National Center for Advancing Translational Sciences (NCATS).
Sm TGR block: blocks Schistosoma mansoni thioredoxin glutathione reductase. Q962Y6. purified TGR, DTNB reduction, TNB absorbance 405 nm. Potency, µM (series often up to 114 µM), without a hit: at the top dose activity change, negative = inhibition, actives largely listed as inhibitors. 360,000 compounds, 3% hits. AID 485364; further: potency means the concentration at half of the fitted maximal effect; on the % scale 0 is the no-effect control and ±100 the full control effect; nearly all actives have a fitted effect of over 60% in size
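Kinetic colorimetric format: TGR-catalysed, NADPH-driven DTNB reduction monitored via TNB absorbance. Enzyme dispensed at 20 nM; compound exposure 15 min at room temperature before reaction start.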
LmPK inh: blocks Leishmania mexicana pyruvate kinase activity; purified LmPK, Kinase-Glo ATP luminescence, 1 h; AID 1721; Potency, µM (series often up to 57.5 µM), for the others: at the top dose activity change, negative = inhibition, hits mostly inhibitors; Q27686; 290,000 compounds, 0.37% hits; further: potency means the concentration at half of the fitted maximal effect; on the % scale 0 is the no-effect control and ±100 the full control effect
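In 50 mM imidazole pH 7.2 with 7 mM MgCl2, LmPK (0.1 nM) turned over PEP (0.5 mM) and ADP (0.1 mM) for 1 h at room temperature. Luciferase read-out of ATP.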
Shiga inhibitor: Shiga toxin inhibition | 290,000 compounds, 9.2% hits | AID 2315 | inhibition, % at 38.7 µM | Vero cells, Shiga toxin protein synthesis inhibition reporter; in the data active means inhibition mostly above about 28%, no sharp cut-off; inactive means mostly below about 43%; further: 0% is about no effect
Cycloheximide cs: counter-screen for Shiga toxin inhibitors: cycloheximide protein synthesis inhibition; cell reporter, cycloheximide protein synthesis inhibition counterscreen; max response, %; AID 2314; 300,000 compounds, 12% hits; in the data active means max response mostly above about 13%, no sharp cut-off; inactive means mostly below about 14%; further: read at 38.3 µM for the half of the compounds with a filed dose; 0% is about no effect
Giardia FBPA inh: blocks Giardia fructose-bisphosphate aldolase activity; A8B2U2; purified Giardia FBPA; Potency, µM (series often up to 59.6 µM), for the others: at the top dose activity, negative = inhibition, most hits filed as inhibitors; 290,000 compounds, 0.71% hits; further: potency means the concentration at half of the fitted maximal effect; on the % scale 0 is the no-effect control and ±100 the full control effect; nearly all actives have a fitted effect of over 55% in size
Target sequence (A8B2U2 whole entry, looked up): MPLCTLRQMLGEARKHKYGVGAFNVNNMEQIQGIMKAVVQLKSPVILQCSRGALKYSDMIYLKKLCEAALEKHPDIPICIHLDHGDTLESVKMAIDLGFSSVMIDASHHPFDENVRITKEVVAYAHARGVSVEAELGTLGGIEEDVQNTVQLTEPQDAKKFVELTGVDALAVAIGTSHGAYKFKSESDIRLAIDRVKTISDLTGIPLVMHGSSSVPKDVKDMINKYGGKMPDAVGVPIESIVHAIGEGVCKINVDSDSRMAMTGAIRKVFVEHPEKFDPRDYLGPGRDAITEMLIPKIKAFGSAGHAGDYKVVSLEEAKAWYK
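40 nM FBPA preincubated 10 min at RT with compound (up to 57.5 uM final), then substrate plus GAPDH/TPI/NAD/arsenate coupling and diaphorase/resazurin added. Fluorescence read after 20 min at RT, 525/598 nm.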
Tb PYK inh: inhibitors of Trypanosoma brucei pyruvate kinase | Q57TT1 | TbPYK enzyme, Kinase-Glo Plus ATP luminescence, 45 min | Potency, µM (doses to about 76.8 µM), inactives show at the highest dose activity, negative = inhibition, most hits filed as inhibitors | 410,000 compounds, 0.12% hits | AID 624173; further: potency means the concentration at half of the fitted maximal effect; on the % scale 0 is the no-effect control and ±100 the full control effect; nearly all actives have a fitted effect of over 50% in size
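Luminescent Kinase-Glo Plus end-point after 45 min room-temperature reaction of T. brucei pyruvate kinase started with 130 uM ADP (final). Buffer TEA 50 mM pH 7.2 with KCl, MgCl2, BSA, Tween-20; titration-based qHTS with fitted concentration-effect curves.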
* hit, by the source's call; ? = inconclusive; / = no result given; [ ] = another dose, or the depositor's remark. The entries come from a sample that favours hits as a whole. Unless noted, the call rests on the fitted dose curve; in most records, active means well fitted curve in the direction sought with a large enough effect; inconclusive means small, poorly fitted or top-dose-only effect, or another doubt; inactive means no such curve, though single readings can be large; an effect the other way counts as inactive or inconclusive.

SMILES	Sm TGR block	LmPK inh	Shiga inhibitor	Cycloheximide cs	Giardia FBPA inh	Tb PYK inh
CC(NC(=O)c1cccs1)C1CCCO1 (centres undefined)	-4%	-1%	3	-1	-2%	0%
Cc1c(NC(=O)c2cccs2)cccc1-c1nc2ccccc2s1	-10%	2%	23	18	-4%	-15%
CCCOc1ccccc1-c1nc(SCC(=O)c2ccccc2)n[nH]1	-10%	/	/	/	/	-5%
Cc1cc(-c2nnc3n2CCCCC3)c(C)n1-c1ccccc1	0%	-1%	91*	12	0%	-6%
COc1ccc(OCCCC(=O)Nc2nc(C)c(C(C)=O)s2)cc1	16%	1%	24	-2	2%	6%
Cc1ccsc1C1CC(=O)OC2=C1C(=O)CC(C)(C)C2 (centres undefined)	0%	2%	10	9	-1%	/
O=C(NCC1CCCCC1)C1(CC2CC(c3cccc(Br)c3)=NO2)CCNCC1 (centres undefined)	45µM*	2%	14	-8	4%	-8%
CCOc1ccc(CCNC(=O)c2cc3cc4cc(OC)ccc4nc3s2)cc1OCC	2%	/	/	/	/	7%
CCOc1ccc(/C=C/c2nc(C#N)c(NCCCOC)o2)cc1	-36%	-1%	6	-2	9%	7%
COc1ccc(NC(=O)c2cc3ccccc3cc2OC)cc1	11%	0%	69	29*	7%	1%
Cc1ccc(C(=O)Nc2nc3ccc(S(C)(=O)=O)cc3s2)o1	-15%	14µM*	44*	34*	2%	-17%
COc1ccc(-c2nc(C#N)c(N3CCC(C)CC3)o2)cc1	-1%	0%	13	16*	-13%	-14%
C=CCn1c(N)c(C(=O)NCCC2=CCCCC2)sc1=S	-3%	2%	106*	49*	7%	?
Cc1ccc(/C(N)=N/OC(=O)c2cccc(F)c2)cc1	0%	0%	115*	38*	1%	-3%
CCc1ccc(NCc2cc3cc4c(cc3n(CC(=O)Nc3ccccc3Cl)c2=O)OCO4)cc1	-35%	/	/	/	/	4%
O=C(Nc1cccc2cccnc12)c1ccccc1Cl	/	/	/	/	/	5%
Cn1nnnc1SCC(=O)NCc1cccs1	-2%	6%	11	-3	4%	-10%
Cc1ccc(CSCCC(=O)NCc2ccc(F)cc2Cl)cc1	?	/	/	/	/	7%
CCOCC(=O)Nc1cccc(Br)c1	3%	-8%	15	5	15%	-4%
COc1ccc(CNC(=O)Cc2c(C(=O)O)c(C)cn2C)cc1	1%	/	/	/	/	1%
CCc1cc(-c2n[nH]c(=S)n2-c2cccc(C)c2)cs1	3%	4.5µM*	-23	12	9%	11µM*
CCOc1ccccc1NC(=O)NCc1noc2ccc(C)cc12	2%	/	/	/	/	7%
Cc1ccc(C(=O)Cn2c3c(sc2=N)CCCC3)cc1	/	/	/	/	-28%	/
O=C1CCN(C(=O)Cc2ccccc2)c2ccccc21	/	/	/	/	/	2%
CC(C)(C)c1ccc(/C=C/C(=O)Nc2cccnc2)cc1	14%	-2%	70*	29*	0%	6%
SMILES	Sm TGR block	LmPK inh	Shiga inhibitor	Cycloheximide cs	Giardia FBPA inh	Tb PYK inh
O=C(Nc1cccnc1)c1cc(-c2cc(Cl)ccc2O)n[nH]1	0%	5%	91*	39*	0%	-7%
Oc1c(CN2CCOCC2)cc(-c2ccccc2)cc1CN1CCOCC1	6%	-7%	-6	-2	3%	2%
COc1ccc2c(c1OC)C(=O)OC2Nc1nc(-c2cccc([N+](=O)[O-])c2)cs1 (centres undefined)	3%	11%	43*	57*	8%	-3%
C=CCn1c(=N)c(C(=O)NCCCOC)cc2c(=O)n3cccc(C)c3nc21	-25%	7%	-3	-4	-14%	2%
NNC(=O)c1ccc(COc2cccc3ccccc23)o1	-2%	2%	22	8	-7%	0%
Cc1ccc(C(=O)Nc2nccs2)cc1	1%	?	116*	37*	-7%	1%
O=C(O)c1ccc2c(c1)C(=O)N([C@@H](Cc1ccc(O)cc1)C(=O)O)C2=O	4%	/	-4	-1	4%	/
CC(C)NS(=O)(=O)c1ccc2nc(NC(=O)c3cncc(Br)c3)sc2c1	0%	/	/	/	/	6%
C#CCOCCOCCOCCNc1nc(N2CCN(C(=O)[C@H](CCCCN)n3cc(CCCC)nn3)CC2)nc(N2CCN(C(=O)[C@H](Cc3ccc(O)cc3)n3cc(CCO)nn3)CC2)n1	35µM*	0%	-11	-6	20%	-2%
O=C(O)CC12CC3CC(C1)CC(n1ncc(NCc4ccco4)c(Cl)c1=O)(C3)C2	11µM*	2%	-9	-3	-6%	-20%
COC(=O)Cn1nnc2c(cnn2-c2ccccc2)c1=O	0%	-5%	53	25*	7%	10%
CCOC(=O)CNC(=O)Cn1cnc2c(oc3ccccc32)c1=O	-28%	-2%	15	34*	3%	0%
CC1Cc2ccccc2N1C(=O)CCN1C(=O)C2C3C=CC(C3)C2C1=O (centres undefined)	-24%	1%	2	14	-1%	17%
O=C(Nc1cccc(C(=O)N2CCCCC2)c1)C1CCCCC1	/	/	/	/	/	-2%
O=c1oc2c(CN3CCOCC3)c(O)ccc2c2ccccc12	0%	0%	47	44*	-5%	1%
CC1C(O)=C(c2nc3ccccc3[nH]2)C(=N)N1c1ccccc1 (centres undefined)	6%	1%	128*	24*	29%	3%
Cc1cc(NS(=O)(=O)c2ccc(NC(=O)Nc3cccc(Cl)c3)cc2)no1	-34%	5%	4	1	21%	-4%
O=C(CSc1nc2ccccc2[nH]1)NCc1ccco1	0%	0%	65	29	-3%	1%
Cc1ccc(C(=O)N[C@@H](C)CN2C3=NC[C@H](C(C)C)N3C[C@H]2Cc2ccc(O)cc2)cc1Br	8.9µM*	-9%	8	1	3%	-17%
CC1Cc2ccccc2N1C(=S)Nc1cccc(S(=O)(=O)N(C)C)c1 (centres undefined)	50µM*	0%	-9	-4	-18%	-4%
CN(C)c1ccc(N=Nc2ccccc2C(=O)OCC(=O)N(C)C2CCCCC2)cc1	-16%	-1%	29*	27*	-3%	-17%
Cc1ccc(CNC(=O)Cn2c(=O)n(-c3ccc(C)c(F)c3)c(=O)c3sc4ccccc4c32)cc1	-8%	/	/	/	/	2%
CC1CCC(C(C)C)C2=C1C(C#N)(C#N)C(C#N)(C#N)C(c1ccccc1)N2 (centres undefined)	5µM*	-23%	-41	-1	-26%	-19%
COc1cccc(/C=C/C(=O)OCC(=O)c2c[nH]c3ccccc23)c1	-7%	/	/	/	/	-9%
